Assay results published in PubChem BioAssay (NCI).
About 83,000 compounds went through this panel and 20% of them were active in at least one assay; those are over-represented in the sample as a whole.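 Single-concentration screen, 48 h exposure, 96-well plates. Endpoint: percent growth. Below 10 = active.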 Activity calls are given as the source filed them.

How the values were obtained:
Test in all cases: NCI-60 one-dose screen, 48 h (100 = growth as untreated, 0 = no growth, -100 = all killed)
Conditions in all cases: 10 µM unless noted
[1] = test system: SK-MEL-2 melanoma
[2] = test system: EKVX NSCLC
[3] = test system: SN12C renal
[4] = test system: UO-31 renal
[5] = test system: TK-10 renal
[6] = test system: ACHN renal
[7] = test system: CAKI-1 renal
[8] = test system: A498 renal
[9] = test system: CCRF-CEM leukemia
[10] = test system: MOLT-4 leukemia

Measured: growth

CNC1(C#N)CCN(Cc2ccccc2)CC1
inactive: [1] 93.2% | [2] 90.2% | [3] 93.9% | [4] 80.9% | [5] 272% | [6] 101% | [7] 72.7% | [8] 110% | [9] 108% | [10] 170%

Cc1cccc(-c2cc(O)c(C(=O)N3CCOCC3)s2)c1
inactive: [1] 28.5% | [2] 58.6% | [3] 49.1% | [4] 58.3% | [5] 61.7% | [6] 60.6% | [7] 47.5% | [8] 26.7% | [9] 35.5% | [10] 21.6%

Nc1nc(I)c2ncn(C3OC(CO)C(O)C3O)c2n1 (stereo not drawn)
inactive: [1] 159% | [2] 96.6% | [3] 100% | [4] 96% | [5] 134% | [6] 111% | [8] 103% | [9] 116% | [10] 109%
active: [7] 9.47%

C#CC[C@H](N)C(=O)O
inactive: [1] 110% [20 µM] | [2] 106% [20 µM] | [3] 98.2% [20 µM] | [4] 86.1% [20 µM] | [5] 87.7% [20 µM] | [6] 107% [20 µM] | [7] 91.1% [20 µM] | [8] 105% [20 µM] | [9] 98.6% [20 µM] | [10] 102% [20 µM]

COc1cccc(/C=C2\COc3ccc(O)cc3C2=O)c1OC
inactive: [1] 96.4% | [2] 92.8% | [3] 44.4% | [4] 58.6% | [5] 89.3% | [6] 54.6% | [7] 63.4% | [8] 90.7% | [10] 32.9%
active: [9] 2.69%

CC(C)OC(=O)NNC(=O)c1ccncc1
inactive: [1] 84.4% | [2] 106% | [3] 100% | [4] 77.8% | [5] 103% | [6] 96% | [7] 94.4% | [8] 119% | [9] 132% | [10] 102%

O=C(/C=C/c1ccccc1)c1ccc2ccccc2c1
inactive: [1] 98.4% | [2] 86.7% | [3] 99.7% | [4] 73.9% | [5] 44.4% | [6] 16.2% | [7] 83.9% | [8] 93.5% | [9] 23% | [10] 74.5%

CC1(C)N=C(N)N=C(N)N1c1cccc(CN)c1
inactive: [1] 99.8% | [2] 83.9% | [3] 91.3% | [4] 66.8% | [5] 101% | [6] 100% | [7] 89.2% | [8] 98% | [9] 96.5% | [10] 95.1%

CCCCCCNC(=O)c1cc(NCc2cc(O)ccc2O)ccc1O
inactive: [1] 95.5% | [2] 66.6% | [3] 56.3% | [4] 34.4% | [5] 68.6% | [6] 57.1% | [7] 56.3% | [8] 99% | [10] 12.5%
active: [9] 5.38%

Nc1c(-c2nc3ccccc3c(=O)[nH]2)nnn1-c1ccc(Cl)cc1
inactive: [1] 96.3% | [2] 103% | [3] 95.4% | [4] 48% | [5] 72.6% | [6] 87% | [7] 70.2% | [8] 57.4% | [9] 90.2% | [10] 87.7%

CC(=O)Nc1ccc(C(=O)/C=C/c2ccccc2)cc1
inactive: [1] 78.2% | [2] 95.2% | [3] 77.2% | [4] 51.8% | [5] 82.1% | [6] 94.6% | [7] 88.2% | [8] 74% | [9] 95.1% | [10] 81.6%

CC(C)n1nc(C#Cc2cccc3cc(-c4cccc(C(F)(F)F)c4)ncc23)c2c(N)ncnc21
inactive: [1] 42.8% | [2] 93.6% | [3] 86.1% | [4] 82% | [5] 85.1% | [6] 68.7% | [7] 86.8% | [8] 83.5% | [10] 43.2%

NC(N)=N/N=C(/c1ccccc1)c1ccccc1F
inactive: [1] 70.5% | [2] 60% | [3] 37.1% | [4] 44% | [5] 64.9% | [6] 41% | [7] 35.7% | [8] 44.9% | [10] 22.4%
active: [9] -2.22%

CCOC(=O)c1sc(-c2ccc(OS(=O)(=O)c3ccc(C(C)(C)C)cc3)c(C=O)c2)nc1C
inactive: [1] 72.7% | [2] 40.2% | [3] 32.1% | [4] 29.9% | [5] 55.8% | [6] 26.6% | [7] 20.5% | [8] 57% | [9] 29.9% | [10] 20.5%

Cn1ccc(Cc2cnc(N)s2)n1
inactive: [1] 97.4% | [2] 106% | [3] 104% | [4] 86.2% | [5] 88.7% | [6] 99.8% | [7] 93.6% | [8] 94.2% | [9] 100% | [10] 93.3%

CN(C)CCC(O)(Cc1ccccc1)c1ccccc1 (stereo not drawn)
inactive: [1] 100% | [2] 99.5% | [3] 105% | [4] 87.8% | [5] 93.8% | [6] 101% | [7] 83.6% | [8] 185% | [10] 102%

COc1cc2c(O)n(CCCn3ccnc3)c3c4cnc5cccc(c(=O)c3c2cc1OC)c54
active: [10] 4.13%
inactive: [1] 71% | [2] 49.6% | [3] 19.2% | [4] 64.7% | [5] 92.7% | [6] 27.2% | [7] 66.4% | [8] 21.5% | [9] 11%

c1ccc(-c2oc3ccccc3c2-c2ccccc2)cc1
inactive: [1] 92.9% | [2] 96.6% | [3] 92.2% | [4] 86.4% | [5] 110% | [6] 97.3% | [7] 69.4% | [8] 89.9% | [10] 54.9%

OC(c1cccc(OCc2ccccc2)c1)c1nnc(-c2ccccc2)o1 (stereo not drawn)
inactive: [1] 100% | [2] 77.3% | [3] 92.8% | [4] 68.1% | [5] 143% | [6] 92.6% | [7] 95.2% | [8] 102% | [9] 75.7% | [10] 105%

COc1cc(C(=O)/C=C/c2c(C(F)(F)F)nc3ccccn23)cc(OC)c1OC
active: [1] -49.3% | [2] -0.4% | [3] 3.89% | [4] -71.1% | [6] -78.7% | [7] -25.5% | [8] 8.53% | [10] 4.22%
inactive: [5] 11.2%

C=C1C(=O)O[C@H]2[C@H]1CC/C(COC(=O)/C=C\C(=O)NCc1ccc(Cn3c(=O)sn(CCCI)c3=O)cc1)=C\CC[C@@]1(C)O[C@@H]21
active: [1] -64.4% | [2] -58.8% | [3] -90.8% | [4] -100% | [5] -79.3% | [6] -100% | [7] -78.6% | [8] -17.6% | [9] -21.1% | [10] -30%

C/C(=N\NC(N)=S)c1nc2ccc(Cl)cc2[nH]1
inactive: [1] 32.1% | [2] 63.3% | [3] 48.5% | [4] 41.9% | [5] 33.9% | [6] 19.6% | [7] 26.9% | [8] 53.3% | [9] 32.8% | [10] 30.4%

CCN(CC)CCCNC(=O)c1ccc(N)cc1O
active: [9] -32.8%
inactive: [1] 100% | [2] 103% | [3] 101% | [4] 69.7% | [5] 106% | [6] 98.3% | [7] 106% | [8] 56.2% | [10] 91%

COc1cc(-c2ncn(/C=C\c3nnco3)n2)cc(C(F)(F)F)c1
active: [1] -6.5% | [8] -33.9% | [10] 1.86%
inactive: [2] 61.5% | [3] 33.6% | [4] 18.3% | [5] 34% | [6] 27.7% | [7] 26.1%

Cn1ccnc1C(=O)/C=C/c1ccc(C(=O)Nc2ccc(S(F)(F)(F)(F)F)cc2)cc1
inactive: [1] 62.7% | [2] 26.3% | [4] 28.5% | [5] 48.8% | [6] 42.5% | [7] 23.9% | [8] 38.4%
active: [3] 7.07% | [10] -5.05%

NC(N)=N/N=C(/c1ccccc1)c1ccc(N)cc1
inactive: [1] 112% | [2] 88.2% | [3] 96.2% | [4] 95% | [5] 135% | [6] 107% | [8] 125% | [10] 107%
active: [7] -0.33%

CCCCN(Cc1ccc(C(=O)NO)cc1)C(=O)Nc1ccc(OCCCCCCCCCn2cc(CCCCC(=O)N[C@H](C(=O)N3C[C@H](O)C[C@H]3C(=O)NCc3ccc(-c4scnc4C)cc3)C(C)(C)C)nn2)cc1
inactive: [1] 90.6% | [2] 72.1% | [3] 31% | [4] 70.8% | [5] 87.6% | [6] 105% | [7] 61.7% | [8] 66.5% | [9] 13% | [10] 14.5%

CC[C@@H](C[C@H](CCO)c1ccccc1)c1cc2ccccc2o1
inactive: [1] 81.3% | [2] 103% | [3] 95.8% | [4] 88.8% | [5] 98.8% | [6] 99.1% | [7] 77.4% | [8] 104% | [9] 90.7% | [10] 79.9%
